Bioassay records (PubChem BioAssay)
Rows were chosen to be rich in hits. Some 4.5% of all compounds tested hit in one or more screens of this group.
Gli-Sufu block: antagonists of Gli-Sufu signaling; Sufu-KO-LIGHT fibroblasts, Gli luciferase reporter luminescence; inhibition, % at 5 µM; hit rate 0.74% among 340,000;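 active = inhibition above about 55%, limit read from the data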;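 also: 0% = DMSO-treated cells and 100% = wells with medium but no cells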
Mdm2 MdmX PPI: disrupts the human Mdm2-MdmX interaction | AID 485346 | inhibition, % at 8 µM | hit rate 3% among 330,000 | SaOS-2 split-luciferase Mdm2/MdmX complementation, luminescence;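 active = inhibition of at least 50% at 8 µM in the primary screen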
Target sequence (O15151 whole entry, looked up): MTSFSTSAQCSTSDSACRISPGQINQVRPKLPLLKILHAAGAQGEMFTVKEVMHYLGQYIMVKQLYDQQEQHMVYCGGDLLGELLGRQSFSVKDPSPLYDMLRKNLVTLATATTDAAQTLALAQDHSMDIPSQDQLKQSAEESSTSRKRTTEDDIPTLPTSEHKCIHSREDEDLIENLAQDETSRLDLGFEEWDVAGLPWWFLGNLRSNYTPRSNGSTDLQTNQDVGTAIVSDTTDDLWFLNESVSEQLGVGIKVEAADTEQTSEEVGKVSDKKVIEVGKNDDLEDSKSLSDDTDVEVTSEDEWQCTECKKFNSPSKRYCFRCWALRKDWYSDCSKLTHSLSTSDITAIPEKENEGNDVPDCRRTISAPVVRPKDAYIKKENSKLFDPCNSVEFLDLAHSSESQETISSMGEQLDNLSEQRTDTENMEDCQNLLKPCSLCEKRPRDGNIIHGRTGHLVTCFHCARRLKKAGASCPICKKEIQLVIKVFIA
Target sequence (Q00987 whole entry, looked up): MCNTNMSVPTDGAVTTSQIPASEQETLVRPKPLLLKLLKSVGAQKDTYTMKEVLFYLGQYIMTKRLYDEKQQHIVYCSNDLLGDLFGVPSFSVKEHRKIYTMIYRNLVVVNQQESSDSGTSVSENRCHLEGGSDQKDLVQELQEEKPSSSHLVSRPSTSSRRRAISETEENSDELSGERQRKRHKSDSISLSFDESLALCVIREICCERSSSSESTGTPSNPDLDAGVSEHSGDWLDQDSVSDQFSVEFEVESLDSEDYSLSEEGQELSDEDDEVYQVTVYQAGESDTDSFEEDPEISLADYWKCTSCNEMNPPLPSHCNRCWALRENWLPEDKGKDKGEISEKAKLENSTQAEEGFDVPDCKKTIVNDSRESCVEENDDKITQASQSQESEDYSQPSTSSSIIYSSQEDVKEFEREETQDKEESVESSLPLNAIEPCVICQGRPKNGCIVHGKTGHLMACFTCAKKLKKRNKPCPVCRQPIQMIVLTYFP
CSC inhib: blocks cancer stem cells | inhibition, % at 7.5 µM | AID 2717 | cancer stem cell-like cells viability, luminescence | hit rate 1.1% among 300,000; in the data active = inhibition above about 75%; tested in HMLE shEcad cells
Jurkat NFkB inh: inhibitors of the PMA/ionomycin-induced NF-kB reporter in Jurkat cells; PMA/ionomycin-induced NF-kB luciferase reporter, luminescence; inhibition, % at 4 µM; hit rate 0.53% among 330,000; in the data active = inhibition above about 50%
697 NFkB inh: lowers PMA/ionomycin-induced NF-kB signal in 697 B cells; 697 B-cell NF-kB luciferase reporter, 16 h; inhibition, % at 4 µM; hit rate 0.33% among 330,000; AID 435022; in the data active = inhibition above about 35%
Beta cell apopt: blocks beta cell apoptosis. INS-1E cytokine-induced death, ATP luminescence, 48 h; percent of positive-control rescue, neutral wells zero. protection from apoptosis, % (no concentration beside the values). hit rate 0.8% among 300,000;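 active = Every replicate reaches about 75%, or at least half do and their mean reaches it too, limit read from the data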;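 also: 0% = cytokine-treated negative control wells and 100% = positive control rescue; higher means more ATP so stronger rescue from cytokine killing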
Mdm2-MdmX conf: human Mdm2/MdmX binding inhibition, confirmed. shares compounds with Mdm2 MdmX PPI. luminescent assay. inhibition, % at 8 µM. hit rate 55% among 10,000. AID 489028; in the data active = inhibition above about 40%
Full FLuc ctr: full-length luciferase inhibition in Mdm2/MdmX counter-screen. SaOS-2 full-length luciferase counterscreen, luminescence. AID 504607. hit rate 77% among 6,200. shares compounds with Mdm2 MdmX PPI. inhibition, % at 8 µM;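 active = mean inhibition at 8 µM reaching about 37%, which flags the compound as non-specific, limit read from the data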;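 also: p53-null SaOS-2 cells with luciferase driven by a doxycycline-inducible promoter; compound on cells about two nights before reading with doxycycline added after day one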
Starred values were filed as active, the others as inactive; nt = no result given.

SMILES	Gli-Sufu block	Mdm2 MdmX PPI	CSC inhib	Jurkat NFkB inh	697 NFkB inh	Beta cell apopt	Mdm2-MdmX conf	Full FLuc ctr
CC[C@]12c3[nH]c4cc(-c5ccco5)ccc4c3CCN1C(=O)[C@@H](CC(=O)NC/C=C(\C)CCC=C(C)C)C[C@@H]2C(=O)N1CCN(C(=O)c2ccco2)CC1	31.7	56.1*	nt	nt	-23.2	nt	-0.8	nt
COc1ccc(/C=N/Nc2cc(OC)ncn2)cc1	-108.1	nt	22.7	nt	nt	-4.3	nt	nt
COc1ccc(O)c(C(=O)c2cnc3c(c2)CN(C)C(=O)N3)c1	-14.9	62.6*	30.2	26.2	-29.8	2.8	40.5*	63.3*
CCOC(=O)c1ccc(N2C(=O)C(C)=C(C)C2=O)cc1	-60.9	62.4*	3.2	-32.8	-54.7	4.6	7.7	nt
O=C(O)c1ccccc1OC(C(=O)Nc1cc(Cl)cc(Cl)c1)c1ccccc1 (stereo not given)	28.1	76.5*	6.8	-4.2	7.0	17.5	25.8	nt
COc1ccc(/C=C2/NC(=O)N(Cc3ccccc3F)C2=O)cc1OC	12.6	85.0*	-5.0	-0.9	18.7	-5.2	7.0	nt
COc1cc(C#Cc2c(-c3cncn3C)n(C)c3ccc(-c4cc(OC)c(OC)c(OC)c4)cc23)cc(OC)c1	26.3	95.7*	61.6	5.2	10.0	21.8	50.7*	61.6*
COc1ccc(-n2c(SCC(=O)Nc3ccccc3)nnc2-c2ccc(NS(=O)(=O)c3ccc(C)cc3)cc2)cc1	14.6	90.5*	-6.3	-0.3	-1.3	12.7	27.9	nt
Cc1cccc(-c2nnn(Cc3nnc(NC(=O)c4ccccc4)s3)n2)c1	2.0	71.1*	-2.4	8.8	-0.4	-5.3	-6.0	nt
COc1ccc(C2CC(c3ccc(C(F)(F)F)cc3)=NN2c2ccc(S(N)(=O)=O)cc2)cc1 (stereo not given)	-4.3	92.5*	nt	nt	13.9	nt	-6.6	nt
CCn1cc(C(=O)NCCCN2CCCC(C)C2)c(=O)c2cc(S(=O)(=O)N3CCc4ccccc4C3)ccc21 (stereo not given)	33.8	82.5*	-4.5	15.9	6.0	-1.2	32.8	nt
COc1ccccc1CCNC(=O)c1ccc(NC(=O)CC2SC(N3CCCCC3)=NC2=O)cc1 (stereo not given)	4.0	-16.8	1.9	13.3	11.0	1.5	nt	nt
CN(C)CCCN(C(=O)CCS(=O)(=O)c1ccccc1)c1nc2cc3c(cc2s1)OCO3	7.2	66.0*	-10.9	27.7	15.8	-16.7	60.6*	56.1*
Cc1ccc(NC(=O)C2CCCC2)cc1Cl	-0.8	22.6	nt	2.9	-9.4	nt	nt	nt
COc1ccccc1N(C)S(=O)(=O)c1ccc(C(=O)Nc2cc(OC)c(OC)c(OC)c2)cc1	7.6	nt	nt	nt	nt	nt	nt	nt
O=C(Nc1ccc(N2CCOCC2)cc1)c1cnsn1	30.1	70.2*	nt	47.5	28.7	nt	67.8*	32.1
COc1cc2c3c(c1)C(C)=CC(C)(C)N3C(=O)C2=O	1.7	55.5*	10.9	-4.5	6.8	13.7	26.3	nt
COc1ccc(OCCNC(=S)Nc2cccc3ccccc23)cc1	0.8	-10.5	17.3	-2.2	5.4	4.0	nt	nt
Cc1ccc(S(=O)(=O)CCc2nnc(N)s2)cc1C	-0.9	29.2	-13.0	-4.8	6.8	-3.5	nt	nt
O=C(NN1CC(C(=O)OCc2ccc(Cl)cc2Cl)CC1=O)c1ccccc1 (stereo not given)	3.0	32.4	-3.1	18.6	18.3	-6.2	nt	nt
N#Cc1c(Oc2ccc3ccccc3c2)sc(C(=O)c2ccccc2)c1N	30.5	75.4*	nt	-0.1	0.3	-9.5	26.4	nt
O=c1[nH]c(-c2ccc(F)cc2)nc2c1sc(=S)n2-c1ccccc1	5.2	10.8	18.4	-2.1	28.3	37.6	nt	nt
O=C(NCc1ccco1)c1c(F)cccc1Cl	-5.7	25.0	-9.0	1.8	8.8	-2.2	nt	nt
COc1ccc(OC)c(-c2cc(C(=O)Nc3cc(C)n(Cc4ccc(Cl)cc4)n3)no2)c1	nt	-14.2	9.8	11.6	-28.5	2.2	nt	nt
CCN(C[C@H]1N[C@@](Cc2ccccc2)(C(=O)OC)[C@H]2C(=O)N(Cc3ccccc3)C(=O)[C@@H]12)C(=O)Nc1ccc(C(F)(F)F)cc1	2.2	85.2*	71.6	-5.2	-6.0	53.2	40.0*	58.0*
SMILES	Gli-Sufu block	Mdm2 MdmX PPI	CSC inhib	Jurkat NFkB inh	697 NFkB inh	Beta cell apopt	Mdm2-MdmX conf	Full FLuc ctr
O=C(CN(C(=O)c1csnn1)c1cccc(C(F)(F)F)c1)NC1CCCC1	22.5	16.1	0.1	-5.9	-12.6	4.9	nt	nt
CC(=O)c1cccc(CN2CCC(C(=O)Nc3ccc(Oc4cccnc4)cc3)CC2)c1	15.9	27.9	14.0	5.8	-53.0	-2.5	nt	nt
COn1c(-c2ccccc2)nc2ccc(Cl)cc21	-53.1	-72.1	-3.0	-66.3	-66.9	4.5	nt	nt
O=C(c1ccc(=O)[nH]n1)N1CCN(S(=O)(=O)c2ccc(C(F)(F)F)cc2)CC1	0.6	2.5	nt	-2.2	5.8	-1.7	nt	nt
COC(=O)c1cc2ccsc2n1Cc1nc(-c2ccc(OC)cc2)oc1C	5.8	60.4*	nt	6.9	-5.8	nt	5.7	nt
CCc1ccc(N=C2N=C(N)c3ccccc32)cc1	-30.6	55.2*	-3.4	-7.1	-27.8	-7.8	-8.7	nt
Cc1coc2c(C)c3oc(=O)c(CCC(=O)N(C)CC(=O)O)c(C)c3cc12	5.0	-0.2	3.2	-10.7	22.1	-6.2	nt	nt
CN(C)C1(CNC(=O)C2CCN(S(=O)(=O)c3c(Cl)cccc3Cl)CC2)CCCCC1	19.4	30.2	-7.7	-0.8	-5.9	-2.6	nt	nt
COc1ccc(-c2cc(-c3nc4ccccn4c3NCc3ccccc3)ccc2OC)cc1	89.6*	99.1*	97.7*	3.3	22.3	125.0*	99.5*	52.1*
C/C(=N/NC(=O)c1ccc(Cl)s1)c1ccc(NC(=O)COc2ccc(Cl)cc2)cc1	-8.0	77.8*	-1.9	-14.6	-28.2	6.0	5.5	nt
Cc1nc(N)nc(N)c1CCCc1ccc(Cl)c(Cl)c1	21.3	68.0*	66.3	10.7	-43.4	5.1	56.9*	49.6*
O=C(NCC(=O)N1CCC(Cc2ccccc2)CC1)c1ccc(Cl)cc1	-6.5	-8.3	11.9	0.2	1.9	3.6	nt	nt
COc1ccc(NC(=O)c2cc(-c3ccc4c(c3)OCO4)on2)cc1OC	-10.1	67.9*	10.6	-6.0	4.2	3.7	44.8*	97.1*
Cc1ccc(C(=O)CC(=O)c2ccccc2)cc1	-54.9	-6.4	-16.8	-133.4	-160.3	6.2	nt	nt
